{"source": "PubChem BioAssay (NCI)", "note": "This is part of a sample that, as a whole, favours compounds with a hit. Of some 79,000 tested, about 15% had one in any assay. The source made the active and inactive calls. Rule as the data show it: active = growth inhibition above about 70%; inactive = the rest."}
{"assay": "NCI Yeast Anticancer Drug Screen. Data for the sgs1 mgt1 strain (AID 161);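 also: 0% = growth of cultures given vehicle only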", "conditions": "S. cerevisiae sgs1 mgt1 strain, at 50.0 µM, hits give high values", "in_short": "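Inhibition of yeast growth, normalised to vehicle-treated controls, is reported for a strain bearing genetic alterations in DNA damage repair.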"}
{"compound": "CCOP(=O)(OCC)/C(C#N)=C/c1ccc(Oc2ccccc2)cc1", "growth inhibition": "91.5% (active)"}
{"compound": "CC(=O)Nc1ccc(S(=O)(=O)/N=C2\\C=CC(=O)c3ccccc32)cc1", "growth inhibition": "79.9% (active)"}
{"compound": "CCCC#CCCOC(=O)c1cc([N+](=O)[O-])cc([N+](=O)[O-])c1", "growth inhibition": "99.5% (active)"}
{"compound": "COc1cccc2c1OC(c1ccc(Cl)cc1)C([N+](=O)[O-])=C2", "note": "(stereo not given)", "growth inhibition": "87.6% (active)"}
{"compound": "c1ccc(-n2c3ccccc3c3ccccc32)cc1", "growth inhibition": "88.2% (active)"}
{"compound": "CCOC(=O)C(NC(C)=O)[CH](c1ccccc1)[Sn]([c]1ccccc1)([c]1ccccc1)[c]1ccccc1", "note": "(stereo not given)", "growth inhibition": "99.1% (active)"}
{"compound": "C/C(CCn1[nH]c(=O)ccc1=O)=N\\Nc1ccc([N+](=O)[O-])cc1[N+](=O)[O-]", "growth inhibition": "19.6% (inactive)"}
{"compound": "N#CC(O)C(Br)(Br)Br", "note": "(stereo not given)", "growth inhibition": "83.3% (active)"}
{"compound": "COc1ccc(N)c([N+](=O)[O-])c1", "growth inhibition": "69.5% (inactive)"}
{"compound": "CC(C)O[C@H]1N(C2CC(N=[N+]=[N-])C(CO)O2)C(=O)NC(=O)[C@]1(C)Br", "note": "(stereo not given in full)", "growth inhibition": "90.5% (active)"}
{"compound": "COc1ccc(C(=O)C2C(=O)C(=O)OC2C2OC(=O)C(=O)C2C(=O)c2ccc(OC)cc2)cc1", "note": "(stereo not given)", "growth inhibition": "-8.2% (inactive)"}
{"compound": "O=[N+]([O-])c1c(Cl)c(Cl)c(O)c(Cl)c1Cl", "growth inhibition": "90% (active)"}
{"compound": "Cc1ccc(C)c(NC(=O)CCC(=O)CC(=O)c2ccncc2)c1", "growth inhibition": "16.8% (inactive)"}
{"compound": "CC(C)CCCC(C)C1CCC2C3CC=C4CC(OC(=O)Nc5ccc(S(=O)(=O)c6ccc(F)cc6)cc5)CCC4(C)C3CCC12C", "note": "(stereo not given)", "growth inhibition": "97.8% (active)"}
{"compound": "COc1ccc(/C=C(/NC(=O)c2ccccc2)C(=O)Nc2ccccc2)cc1OC", "growth inhibition": "-18.4% (inactive)"}
{"compound": "C=C(Br)CN(CC(=C)Br)C(C)=O", "growth inhibition": "-2.5% (inactive)"}
{"compound": "CCN(C(C)=O)c1ccc2c(c1)Cc1ccccc1-2", "growth inhibition": "96.8% (active)"}
{"compound": "NN(c1ccccc1)c1cccc2ccccc12", "growth inhibition": "39.1% (inactive)"}
{"compound": "C#CCN1CCN(C(=S)N/N=C(\\C)c2ccccn2)CC1", "growth inhibition": "99.5% (active)"}
{"compound": "CC(C)OC(=O)C1C=CCc2c(O)ccc(O)c21", "note": "(stereo not given)", "growth inhibition": "61% (inactive)"}
{"compound": "CC(=O)C1C(=O)C=C(C)OC1=O", "note": "(stereo not given)", "growth inhibition": "-0.75% (inactive)"}
{"compound": "CCOC(=O)c1[nH]n(-c2ccccc2)c(=O)c1/C=N/C(=S)N=Nc1c(O)[nH]c2ccccc12", "growth inhibition": "-22.6% (inactive)"}
{"compound": "N#Cc1c(Cl)nnc(-c2ccccc2)c1-c1ccccc1", "growth inhibition": "92.8% (active)"}
{"compound": "CC(=O)Oc1c(O)c2ccccc2c2ccccc12", "growth inhibition": "99.3% (active)"}
{"compound": "Cc1cccnc1NC(=S)Nc1ccccc1Cl", "growth inhibition": "93.2% (active)"}
{"compound": "CCOC(=O)/C(=C\\c1cccc(OC)c1)C(C)=O", "growth inhibition": "90% (active)"}
{"compound": "c1ccc(C(c2ccccc2)c2ccc3ccccc3n2)cc1", "growth inhibition": "67.8% (inactive)"}
{"compound": "O=c1cc(CSc2ccc(Cl)cc2)occ1O", "growth inhibition": "87.2% (active)"}
{"compound": "COc1cc(NCCCCCNC2CCCCC2)c2ncccc2c1", "growth inhibition": "74.1% (active)"}
{"compound": "CC(=O)OCc1ccc([N+](=O)[O-])o1", "growth inhibition": "64.3% (inactive)"}
{"compound": "O=C(O)Cc1cccc2cc3c(ccc4ccccc43)cc12", "growth inhibition": "10.1% (inactive)"}
{"compound": "Cc1cccc(N2C(=O)c3ccccc3C2(c2ccccc2)N2CCCCC2)c1", "note": "(stereo not given)", "growth inhibition": "73.7% (active)"}
{"compound": "O=C(/C=C/c1ccccc1)CCN1CCOCC1", "growth inhibition": "86.5% (active)"}
{"compound": "C=CCCCCCCCCC(=O)CCCCCCCCC=C", "growth inhibition": "-3.35% (inactive)"}
{"compound": "Cc1ccc(O)c(C(C)c2ccccc2)c1", "note": "(stereo not given)", "growth inhibition": "98.8% (active)"}
{"compound": "COC(=O)c1nc(N)nc(C(=O)OC)c1C(=O)c1ccccc1", "growth inhibition": "-29.4% (inactive)"}
{"compound": "Cc1ccc(S(=O)(=O)Oc2ccc(C(C)(C)C)cc2Cl)cc1", "growth inhibition": "9.35% (inactive)"}
{"compound": "CCCCCCCCCCCCCCC[N+]1(CC)CCCCC1", "growth inhibition": "91.7% (active)"}
{"compound": "CC12CCC(=O)C=C1C=CC1C2CCC2(C)C1CCC21CCC(=O)O1", "note": "(stereo not given)", "growth inhibition": "84% (active)"}
{"compound": "CC(C)N(C(=O)C12C3C4C1C1C2C3C41I)C(C)C", "note": "(stereo not given)", "growth inhibition": "68.5% (inactive)"}
{"assay": "NCI Yeast Anticancer Drug Screen. Data for the cln2 rad14 strain (AID 165);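 also: 0% = growth equal to vehicle treated cultures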", "conditions": "S. cerevisiae cln2 rad14 strain, at 5.0 µM (retest, dose inferred, filed as 0.5), hits give high values", "in_short": "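Test compounds were added to cln2 rad14 yeast cultures; inhibition of growth was then determined by comparison with vehicle treatment.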"}
{"compound": "CCOP(=O)(OCC)/C(C#N)=C/c1ccc(Oc2ccccc2)cc1", "growth inhibition": "-5% (inactive)"}
{"compound": "CC(=O)Nc1ccc(S(=O)(=O)/N=C2\\C=CC(=O)c3ccccc32)cc1", "growth inhibition": "-9% (inactive)"}
{"compound": "CCCC#CCCOC(=O)c1cc([N+](=O)[O-])cc([N+](=O)[O-])c1", "growth inhibition": "-7% (inactive)"}
{"compound": "COc1cccc2c1OC(c1ccc(Cl)cc1)C([N+](=O)[O-])=C2", "note": "(stereo not given)", "growth inhibition": "86% (active)"}
{"compound": "c1ccc(-n2c3ccccc3c3ccccc32)cc1", "growth inhibition": "1% (inactive)"}
{"compound": "CCOC(=O)C(NC(C)=O)[CH](c1ccccc1)[Sn]([c]1ccccc1)([c]1ccccc1)[c]1ccccc1", "note": "(stereo not given)", "growth inhibition": "-19% (inactive)"}
{"compound": "C/C(CCn1[nH]c(=O)ccc1=O)=N\\Nc1ccc([N+](=O)[O-])cc1[N+](=O)[O-]", "growth inhibition": "23% (inactive)"}
{"compound": "N#CC(O)C(Br)(Br)Br", "note": "(stereo not given)", "growth inhibition": "6% (inactive)"}
{"compound": "COc1ccc(N)c([N+](=O)[O-])c1", "growth inhibition": "-1% (inactive)"}
{"compound": "CC(C)O[C@H]1N(C2CC(N=[N+]=[N-])C(CO)O2)C(=O)NC(=O)[C@]1(C)Br", "note": "(stereo not given in full)", "growth inhibition": "4% (inactive)"}
{"compound": "COc1ccc(C(=O)C2C(=O)C(=O)OC2C2OC(=O)C(=O)C2C(=O)c2ccc(OC)cc2)cc1", "note": "(stereo not given)", "growth inhibition": "-4% (inactive)"}
{"compound": "O=[N+]([O-])c1c(Cl)c(Cl)c(O)c(Cl)c1Cl", "growth inhibition": "31% (inactive)"}
{"compound": "Cc1ccc(C)c(NC(=O)CCC(=O)CC(=O)c2ccncc2)c1", "growth inhibition": "-4% (inactive)"}
{"compound": "CC(C)CCCC(C)C1CCC2C3CC=C4CC(OC(=O)Nc5ccc(S(=O)(=O)c6ccc(F)cc6)cc5)CCC4(C)C3CCC12C", "note": "(stereo not given)", "growth inhibition": "3% (inactive)"}
{"compound": "COc1ccc(/C=C(/NC(=O)c2ccccc2)C(=O)Nc2ccccc2)cc1OC", "growth inhibition": "-23% (inactive)"}
{"compound": "C=C(Br)CN(CC(=C)Br)C(C)=O", "growth inhibition": "15% (inactive)"}
{"compound": "CCN(C(C)=O)c1ccc2c(c1)Cc1ccccc1-2", "growth inhibition": "-2% (inactive)"}
{"compound": "NN(c1ccccc1)c1cccc2ccccc12", "growth inhibition": "-4% (inactive)"}
{"compound": "C#CCN1CCN(C(=S)N/N=C(\\C)c2ccccn2)CC1", "growth inhibition": "21% (inactive)"}
{"compound": "CC(C)OC(=O)C1C=CCc2c(O)ccc(O)c21", "note": "(stereo not given)", "growth inhibition": "7% (inactive)"}
{"compound": "CC(=O)C1C(=O)C=C(C)OC1=O", "note": "(stereo not given)", "growth inhibition": "7% (inactive)"}
{"compound": "CCOC(=O)c1[nH]n(-c2ccccc2)c(=O)c1/C=N/C(=S)N=Nc1c(O)[nH]c2ccccc12", "growth inhibition": "-18% (inactive)"}
{"compound": "N#Cc1c(Cl)nnc(-c2ccccc2)c1-c1ccccc1", "growth inhibition": "-1% (inactive)"}
{"compound": "CC(=O)Oc1c(O)c2ccccc2c2ccccc12", "growth inhibition": "-11% (inactive)"}
{"compound": "Cc1cccnc1NC(=S)Nc1ccccc1Cl", "growth inhibition": "-12% (inactive)"}
{"compound": "CCOC(=O)/C(=C\\c1cccc(OC)c1)C(C)=O", "growth inhibition": "-14% (inactive)"}
{"compound": "c1ccc(C(c2ccccc2)c2ccc3ccccc3n2)cc1", "growth inhibition": "2% (inactive)"}
{"compound": "O=c1cc(CSc2ccc(Cl)cc2)occ1O", "growth inhibition": "7% (inactive)"}
{"compound": "COc1cc(NCCCCCNC2CCCCC2)c2ncccc2c1", "growth inhibition": "7% (inactive)"}
{"compound": "CC(=O)OCc1ccc([N+](=O)[O-])o1", "growth inhibition": "0% (inactive)"}
{"compound": "O=C(O)Cc1cccc2cc3c(ccc4ccccc43)cc12", "growth inhibition": "-2% (inactive)"}
{"compound": "Cc1cccc(N2C(=O)c3ccccc3C2(c2ccccc2)N2CCCCC2)c1", "note": "(stereo not given)", "growth inhibition": "2% (inactive)"}
{"compound": "O=C(/C=C/c1ccccc1)CCN1CCOCC1", "growth inhibition": "0% (inactive)"}
{"compound": "C=CCCCCCCCCC(=O)CCCCCCCCC=C", "growth inhibition": "6% (inactive)"}
{"compound": "Cc1ccc(O)c(C(C)c2ccccc2)c1", "note": "(stereo not given)", "growth inhibition": "-8% (inactive)"}
{"compound": "COC(=O)c1nc(N)nc(C(=O)OC)c1C(=O)c1ccccc1", "growth inhibition": "-13% (inactive)"}
{"compound": "Cc1ccc(S(=O)(=O)Oc2ccc(C(C)(C)C)cc2Cl)cc1", "growth inhibition": "-3% (inactive)"}
{"compound": "CCCCCCCCCCCCCCC[N+]1(CC)CCCCC1", "growth inhibition": "99% (active)"}
{"compound": "CC12CCC(=O)C=C1C=CC1C2CCC2(C)C1CCC21CCC(=O)O1", "note": "(stereo not given)", "growth inhibition": "2% (inactive)"}
{"compound": "CC(C)N(C(=O)C12C3C4C1C1C2C3C41I)C(C)C", "note": "(stereo not given)", "growth inhibition": "3% (inactive)"}
